In the library only some 4% were active in any assay of this set; here they are far more common.
p53null 32C tox: selectivity test: cytotoxicity in p53 null cells, permissive temperature | H1299-neo p53 null cells, ATP luminescence, 24 h, 32C | Potency, µM (series often up to 46.1 µM), for the others: at the highest dose activity change, negative = cytotoxicity, actives largely listed as cytotoxic | actives 0.62% (n = 55,000);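 further: potency means the concentration at half of the fitted maximal effect; 0% = DMSO only and -100% = full killing by 100 µM tamoxifen; nearly all actives have a fitted effect of over 55% in size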
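Overnight 37C seeding (600 cells/well) of H1299-neo preceded a 24 hr, 32C exposure to compounds up to 46 uM. ATP levels, read by luminescence after 20 min at RT, indicated surviving cells.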
GALC G270D act: enhancers of human galactocerebrosidase G270D mutant activity in cells; actives 0.1% (n = 45,000); Potency, µM (doses to about 57.5 µM), most hits filed as activators; 145M-Twi-hGALC-G270D cells (Twitcher mouse brain line with human GALC G270D), HMU-beta-Gal fluorescence, 48 h; P54803; further: potency means the concentration at half of the fitted maximal effect; 0% is about no effect; nearly all actives have a fitted effect of over 65% in size
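Live 145M-Twi cells (Twitcher mouse brain-derived, GALC-null) stably expressing human GALC-G270D, with a wild-type GALC line, were compound-treated. Residual GALC activity was then read as fluorescence from 0.1 mM final HMU-β-gal at pH 5.2; higher signal means activation.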
NTMT1 inhibitor: inhibitors of human N-terminal methyltransferase NTMT1; Q9BV86; NTMT1 MTase-Glo SAH luminescence, purified enzyme; Potency, µM (highest dose often 114 µM), inactives show at the highest dose activity change, negative = inhibition, hits mostly inhibitors; actives 2.5% (n = 59,000); AID 1645870;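 further: potency means the concentration at half of the fitted maximal effect; plate controls were DMSO vehicle for no effect and no enzyme for full effect; nearly all actives have a fitted effect of over 65% in size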
Target sequence (Q9BV86 whole entry, looked up): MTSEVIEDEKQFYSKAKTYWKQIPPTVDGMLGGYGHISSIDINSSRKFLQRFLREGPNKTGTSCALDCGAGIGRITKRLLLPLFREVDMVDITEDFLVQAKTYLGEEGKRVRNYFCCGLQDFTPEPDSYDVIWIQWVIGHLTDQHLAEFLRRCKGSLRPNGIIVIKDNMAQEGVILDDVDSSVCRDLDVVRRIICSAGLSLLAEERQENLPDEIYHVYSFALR
DRV1 agonist: GPR32 (DRV1) agonism, beta-arrestin recruitment; O75388; CHO-K1 GPR32 beta-arrestin PathHunter luminescence, 90 min; zero percent set by DMSO-only wells; activation, % at 76.9 µM; actives 2.5% (n = 48,000); AID 1346428;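 active means activation of at least 60% and not above a set upper limit, about 1 call in 100 departs from these limits; inconclusive means activation of 40% to 60%, or above that upper limit; inactive means activation under 40%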; further: 0% is about no effect
Target sequence (O75388 whole entry, looked up): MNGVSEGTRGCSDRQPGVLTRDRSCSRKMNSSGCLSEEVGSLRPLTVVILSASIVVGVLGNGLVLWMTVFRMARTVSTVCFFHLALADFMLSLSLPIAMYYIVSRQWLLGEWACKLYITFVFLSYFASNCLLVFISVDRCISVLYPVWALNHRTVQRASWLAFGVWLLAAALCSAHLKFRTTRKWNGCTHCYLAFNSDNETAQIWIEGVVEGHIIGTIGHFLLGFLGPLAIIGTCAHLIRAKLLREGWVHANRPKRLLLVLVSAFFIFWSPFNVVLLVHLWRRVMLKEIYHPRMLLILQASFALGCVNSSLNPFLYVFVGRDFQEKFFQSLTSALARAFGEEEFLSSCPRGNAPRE
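Agonism was scored by beta-Gal fragment complementation (chemiluminescent read, 1 h detection at ambient temperature) reporting beta-arrestin binding to GPR32 in engineered CHO-K1 cells. Compound treatment lasted 90 min at 37 C, normalized to a DMSO basal control.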
SKOV3 invasion: ovarian cancer metastasis inhibition, 3D TME model; AID 1963576; SKOV3ip1-GFP adhesion/invasion on 3D omental model, fluorescence; Potency, µM (highest dose often 45.8 µM), inactives show at the highest dose activity change, negative = inhibition, actives largely listed as inhibitors; actives 0.1% (n = 46,000);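 further: potency means the concentration at half of the fitted maximal effect; plate controls were DMSO wells for no effect and tomatine positive control wells for full effect; nearly all actives have a fitted effect of over 65% in size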
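Adhesion/invasion was scored as fixed GFP-labeled SKOV3ip1 cell counts (488/509 nm), normalized to DMSO and tomatine controls. Cancer cells in serum-free medium, with four compound doses (0.36-46 umol/L), sat 2 hr at RT then 16 hr at 37 C on a 48 hr fibroblast/mesothelial/ECM culture.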
p53null 39C tox: p53 null cell cytotoxicity, nonpermissive temperature; AID 904; H1299 p53-null (neo) cells, 39C, ATPlite viability, 24 h; actives 0.97% (n = 55,000); Potency, µM (highest dose often 46.1 µM), without a hit: at the highest dose activity, negative = cell killing, usual class: cytotoxic;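 further: potency means the concentration at half of the fitted maximal effect; 0% = DMSO only and -100% = full killing by 100 µM tamoxifen; nearly all actives have a fitted effect of over 50% in size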
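Following overnight plating at 37C (600 cells/well), H1299-neo or H1299-p53A138V cells are dosed up to 46 uM. Incubation lasts 24 hr at 39C before ATP detection.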
* hit, by the source's call; i = inactive; ? = inconclusive; . = no result shown; ! = repeats disagree; [ ] = remark or other dose. Unless noted, the call rests on the fitted dose curve; in most records, active means well fitted curve in the direction sought with a large enough effect; inconclusive means small, poorly fitted or top-dose-only effect, or another doubt; inactive means no such curve, though single readings can be large; an effect the other way counts as inactive or inconclusive.

SMILES	p53null 32C tox	GALC G270D act	NTMT1 inhibitor	DRV1 agonist	SKOV3 invasion	p53null 39C tox
Cc1ccc(C)c(N(C)C(=O)Cc2c(C(=O)O)[nH]c3ccc(Cl)cc23)c1	12%	i	22%	70*	i	-12%
COc1ccc(NC(=O)c2cnn3c(C)cc(C)nc23)cc1Cl	.	.	2%[57.5 µM]	.	.	.
Cc1ccc(NC(=O)c2cc(S(=O)(=O)NCCc3ccc(Cl)cc3)ccc2F)cc1	49%	i	-13%	36	i	18%
Cc1ccc(Nc2c3c(nc4ccccc24)CCC3)cc1F	10%	i	12%	-24	-22%	?
Cc1ccc(-n2ncc(C(=O)NCCN3CCC(Cc4ccccc4)CC3)c2C2CCN(C(=O)OC(C)(C)C)CC2)cc1	?	i	89µM*	-25	?	20µM*
O=C(CSc1nc2c(oc3ccccc32)c(=O)[nH]1)Nc1cccc(Cl)c1	10µM*	i	?	4	i	10µM*
Fc1cccc(CNc2nc(-c3ccccc3C(F)(F)F)nc3ccccc23)c1	.	.	17%	.	.	.
CNC(=O)c1c[nH]c2ccc(S(=O)(=O)Nc3cccc(Cl)c3C)cc2c1=O	?	i	-2%	-4	i	?
Cc1c(C(=O)OCC2CC2)[nH]c2c1C(=O)CC(c1ccco1)C2 (stereo unspecified)	.	.	-20%	.	.	.
COc1ccccc1C(=O)Nc1cc2c(cc1N1CCOCC1)n(C)c(=O)n2C	8%	.	.	-5	2%	6%
Cn1nc(-c2ccc(OCC(=O)Nc3ccccc3)cc2)c2ccccc2c1=O	2%	i	-1%	13	i	-4%
CCOC(=O)c1ccc(NC(=O)Cn2nc(SC)c(S(=O)(=O)c3ccc(Cl)cc3)c2N)cc1	110%	i	0%	69*	-54%	4%
Cn1c(CNc2cccc(C(=O)NCc3ccccc3C(F)(F)F)c2)nnc1-c1ccncc1	.	.	15%	.	.	.
COc1cc(/C=N/O)ccc1OCc1ccc(C(=O)O)cc1	13µM*	.	.	.	.	8.9µM*
Cc1ccc(OCCn2c(CCNC(=O)c3cccc(C(F)(F)F)c3)nc3ccccc32)cc1	.	.	4%[57.5 µM]	.	.	.
CCOc1ccc(C2C(C(=O)Nc3ccccc3)=C(C)Nc3nc(SCc4cccc(OC)c4)nn32)cc1 (stereo unspecified)	4%	i	7%	41	-17%	2%
C=C1CCC2C(C)(C(=O)O)CCCC2(C)C1CC/C(=C\CO)CO (stereo unspecified)	.	.	-10%[29.8 µM]	.	.	.
Cc1cc(N2CCN(C)CC2)nc2ccc(NC(=O)Nc3cccc(Cl)c3)cc12	1%	i	?	93*	-10%	?
CCCS(=O)(=O)c1nc(S(=O)(=O)c2ccc(C)cc2)c(N(CC)CC)s1	-2%	7.9µM*	0%	-34	?	2%
CC(C)CCNC(=O)c1ccc2c(c1)nc1n2CCCCC1	7.9µM*	i	-2%	-8	-3%	6.3µM*
Cc1ccc(Cl)c(Nc2ccccc2C(=O)O)c1Cl	.	i	44%[57.5 µM]	103*!	.	.
COc1cccc(C(=O)N2CCC(c3nc4ccccc4s3)CC2)c1	-2%	i	28%	95*	2%	-23%
O=C(NC1CCCCC1)c1c[nH]c2ccc(S(=O)(=O)Nc3ccccc3F)cc2c1=O	-5%	i	?	101*	12%	-12%
CCn1ccc2c(OCC(=O)NCc3ccc(F)cc3)cccc2c1=O	0%	i	-1%	23	11%	-10%
Cc1ccc(OCC(=O)Nc2c(Cl)ccc3nsnc23)cc1C	21%	i	13%	84*	i	18%
SMILES	p53null 32C tox	GALC G270D act	NTMT1 inhibitor	DRV1 agonist	SKOV3 invasion	p53null 39C tox
CCOc1ccc(-c2cn3c(n2)sc2cc(C(=O)NCCCN4CCCCC4)ccc23)cc1	-6%	i	50µM*	-13	11µM*	-1%
CCN1CCN(CCCNC(=O)CS(=O)(=O)Cc2nc(-c3ccccc3C)oc2C)CC1	-5%	i	-1%	0	i	-17%
O=C(Cc1ccccc1)Nc1sc2c(c1C(=O)Nc1ccccc1Cl)CCCC2	8%	i	89µM*	17	-32%	-8%
CC(C)Oc1ccc(C(=O)Nc2ccc(-c3nc4ccccc4[nH]3)cc2)cc1	.	.	-4%[57.5 µM]	.	.	.
COc1ccc(C(=O)NCC(c2cccs2)S(=O)(=O)c2cccs2)cc1 (stereo unspecified)	2%	i	1%	83*	-9%	4%
COc1cc2c(=O)n(CCc3ccccc3)c(=O)n(CC(=O)Nc3ccccc3)c2cc1OC	-22%	i	79µM*	3	?	-21%
O=C(C1CC1)N1CCc2cc(Br)cc(S(=O)(=O)Nc3ccc(F)c(F)c3)c21	25µM*	i	17%	38	34%	13µM*
N#Cc1cc2cc(CN3CCC(Nc4ncnc5sc(CC(F)(F)F)cc45)CC3)c(O)cc2n1Cc1cn[nH]c1	.	.	-30%	.	.	.
CCCOc1ccc(/C=C/C(=O)Nc2sc3c(c2C(=O)OCC)CCC(C)C3)cc1OC (stereo unspecified)	-4%	i	9%	1	-3%	35%
CCc1ccc(NC(=O)Nc2ccccc2OCc2cc(=O)n3ccccc3n2)cc1	?	i	?	-5	-6%	2µM*
Cc1ccc2nc3c(c(Nc4ccc(C)c(C)c4)c2c1)CCC3	24%	i	-3%	101*	-14%	-3%
